Experimental data published in PubChem BioAssay (NCI).
Compounds without any hit were thinned out: in the full panel of roughly 83,000, 20% have a hit.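 48-hour exposure, single concentration, 96-well plates; percent growth endpoint where 0 means no net growth. Active: below 10.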 Values without a mark were called inactive. Calls of active or inactive are those of the source.

Key:
Assay in all cases: NCI-60 one-dose screen, 48 h (100 = growth as untreated, 0 = no growth, -100 = all killed)
Conditions in all cases: 10 µM unless noted
SR leukemia = system: SR leukemia
RPMI-8226 leukemia = system: RPMI-8226 leukemia
OVCAR-8 ovarian = system: OVCAR-8 ovarian
OVCAR-5 ovarian = system: OVCAR-5 ovarian
OVCAR-4 ovarian = system: OVCAR-4 ovarian
SK-OV-3 ovarian = system: SK-OV-3 ovarian
IGROV1 ovarian = system: IGROV1 ovarian
OVCAR-3 ovarian = system: OVCAR-3 ovarian
HS 578T breast = system: HS 578T breast
NCI/ADR-RES ovarian = system: NCI/ADR-RES ovarian

Compound	growth (SR leukemia)	growth (RPMI-8226 leukemia)	growth (OVCAR-8 ovarian)	growth (OVCAR-5 ovarian)	growth (OVCAR-4 ovarian)	growth (SK-OV-3 ovarian)	growth (IGROV1 ovarian)	growth (OVCAR-3 ovarian)	growth (HS 578T breast)	growth (NCI/ADR-RES ovarian)
Cc1cccc2c1NC(=O)C2(c1ccc(O)cc1)c1ccc(O)cc1	89%	80.9%	4.88% (active)	75.9%	-16% (active)	89.5%	45.7%	25.6%	-5.53% (active)	11%
CC1(C)c2[nH]c3ccccc3c2C[C@]2(C)[C@H]3CC=C4[C@@H]5C[C@@](C)(C(N)=O)CC[C@]5(C)CC[C@@]4(C)[C@]3(C)CC[C@@H]12	34.3%	38.3%	50.8%	102%	32.4%	70.1%	74.4%		91.5%	67.5%
CC12CCC3c4ccccc4CCC3(CO1)C2 (configuration not stated)	99.1%	97.1%	103%	96.3%	108%	98.3%	121%		93.5%	106%
O=C1Nc2ccccc2/C1=C\c1nc(-c2ccccc2F)n2ccccc12	49.6%	44.6%	5.14% (active)	47.8%	-34.4% (active)	-0.955% (active)	2.99% (active)		12%	9.77% (active)
COc1ccc2[nH]cc(-c3nc(-c4c[nH]c5ccncc45)cs3)c2c1	0.735% (active)	-20% (active)	38.6%	45.3%	47.3%	86.3%	64.7%		93.2%	59.9%
COc1cccc(CNc2ncnc3c2ncn3C2OC(CO)C(O)C2O)c1O (configuration not stated)	-9.69% (active)	-28.5% (active)	6.83% (active)	9.68% (active)	11.3%	-61.5% (active)	-23.4% (active)	-0.409% (active)	-27% (active)	2.34% (active)
COc1cc(OC)c2sc(-c3ccc(-n4cncc4-c4ccc(OC)c(OC)c4)cc3)nc2c1	50.7%	33.3%	71%	79.5%	52.9%	84.8%	67.2%		75.5%	56.4%
CCOC(=O)c1c(C)nc2c(c1N)CC(=O)N2Cc1cc(F)cc(Cl)c1	75.3%	71.7%	95.9%	97.5%	67.5%	115%	102%	93.8%	108%	81.2%
Fc1ccc(-c2nn(-c3ccccc3)cc2-c2nc3ccccc3o2)cc1	43.6%	48.2%	58.8%	122%	78.1%	120%	82.1%		82%	46.9%
CCOC(=O)c1ccc2[nH]c(O)c(C(=Nc3ccc(N(C)C(=O)CN4CCN(C)CC4)cc3)c3ccccc3)c2c1	-20.7% (active)	-28.2% (active)	-11.9% (active)	-14% (active)	-71.1% (active)	-20.3% (active)	-33.6% (active)		-5.29% (active)	53.1%
Cc1nc2ncnc(Cl)c2[nH]1	98.3%	82.4%	95.4%	109%	106%	105%	106%		110%	108%
COc1ccc(Cc2cc(-c3ccccc3)nn(Cc3ccccc3)c2=O)cc1OC	40.2%	15.2%	32.3%	68.3%	32.5%	74.1%	47%	47.6%	66.6%	30.2%
COP(=O)(OC)C(C)(C)CC(=O)CC(C#N)(C#N)C(C#N)C#N	95.5%	87.8%	105%	94.4%	116%	101%	110%	114%	104%	98.4%
COC(=O)c1n[nH]c2ccc3nc(-c4cn[nH]c4C(F)(F)F)c4c(c3c12)CCCC4	11.9%	57.5%	34.6%	70.2%	62.5%	15.3%	19.5%		9.88% (active)	83.7%
COc1ccc(NC(=O)c2sc3nc(C)c(C(=O)/C=C/c4cccc(OC)c4)cc3c2N)cc1	5.9% (active)	-22.9% (active)	11.6%	59.6%	69.1%	91.8%	11%	-18.4% (active)	36.8%	19.5%
O=C(Cn1cc(CN2CCCCCC2)nn1)Nc1ccc2c(ccn2Cc2ccccc2)c1	36.8%	64.3%	98.4%	105%	87%	82.7%	94%		88.5%	102%
N#Cc1c(-c2ccccc2)cc(-c2ccccc2)n(CCCCCC(=O)Nc2ccccc2N)c1=O	18.5%	-19.2% (active)	58.8%	66.4%	65.9%	90.4%	45.9%	59.2%	76.2%	49%
CN1C(=O)N(C)C2Nn3c(s/c(=C\c4ccc(C(F)(F)F)cc4)c3=O)=NC21 (configuration not stated)	96.9%	106%	108%	103%	102%	111%	101%	106%	105%	99.8%
O=C(NNC(=O)c1ccc(-n2cc(-c3ccccc3)nn2)cc1)Nc1ccccc1	110%	102%	95.9%	120%	104%	85.2%	103%	114%	92.2%	107%
O=C1c2cccc(NCCN=Cc3cc(O)ccc3O)c2C(=O)c2c(NCCN=Cc3cc(O)ccc3O)cccc21	40.4%	-60.1% (active)	7.56% (active)	-28.1% (active)	-47% (active)	73.4%	-6.03% (active)	-48.8% (active)	-37.6% (active)	42.9%
O=C1/C(=C/c2ccc(F)cc2)COc2ccc(O)cc21	1.11% (active)	-19% (active)	87.4%	96.9%	93.4%	123%	84.9%		94.1%	93.2%
COC(=O)[C@]1(C)CCC[C@]2(C)[C@H]3C[C@H]4C(C(C)C)=C[C@]3(CC[C@H]21)[C@H]1[C@@H]4[C@@H](OCCC#N)CC[C@@H]1OCCC#N	2.88% (active)	-16.1% (active)	51.5%	92.8%	30.7%	75.8%	41.5%		59.4%	41.8%
O=C1/C(=C/c2ccc(F)cc2)COc2ccc(O)c(O)c21	18.9%	-2.78% (active)	6.23% (active)	1.54% (active)	43%	69.1%	-21.8% (active)		21.5%	1.04% (active)
CC1=Nc2cnc(Nc3ccc(OCCN4CCCCC4)cc3)nc2Nc2ccccc21	33.7%	62.7%	72.9%	70.7%	53%	34.8%	14.7%		33.6%	69.8%
Cn1cc(-c2csc(-c3c[nH]c4ccc(Br)cc34)n2)c2cnccc21	-30.9% (active)	-40.3% (active)	-60.5% (active)	-95.7% (active)	-84.8% (active)	-95.5% (active)	-77.8% (active)		-60.5% (active)	-69.2% (active)
O=C1Nc2ccccc2[C@]12CC(c1ccccc1)=NN2	21.6%	39%	65.8%	61.7%	84.5%	57.1%	33.1%		58.4%	44.9%
CC1Cc2c(Cl)ncnc2N(C)c2ccc(F)cc21 (configuration not stated)	95.3%	98.4%	91.9%	99.9%	95.4%	89.6%	105%		64.1%	101%
Cc1ccc(/C=N/Nc2nc(Nc3ccccc3)nc(-n3nc(C)cc3C)n2)cc1	36.2%	32.9%	21.6%	59.5%	27.6%	69.3%	5.33% (active)		78.9%	13.1%
